According to paper PMC10668032, “Altered binding affinity of SIX1-Q177R correlates with enhanced WNT5A and WNT pathway effector expression in Wilms tumor”:
The full ranking holds about 33,000 sequences; the median of “e-score” is about -0.053, and the highest 2% start at about 0.38. The entries come from a sample that favours the highest values as a whole.

Each sequence was assayed against T1, SIX1 homeodomain (reference allele) (human, UniProt Q15475 108-198) (assay: universal protein binding microarray; Universal all-10-mer PBM (8x60K, AMADID 030236), 300 nM GST-tagged protein, Alexa Fluor 488 anti-GST; buffer, salt, pH and temperature not stated (as in Berger); high values mean tight binding). Details: protein: ivt; tags: N-terminal GST; dsDNA, one strand shown.
T1 sequence: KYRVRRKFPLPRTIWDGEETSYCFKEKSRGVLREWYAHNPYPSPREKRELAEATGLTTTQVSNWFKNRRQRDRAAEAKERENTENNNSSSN
Procedure, shortened: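 Homeodomains carrying a GST tag were produced by in vitro transcription/translation, then quantified by anti-GST western blot against a recombinant GST standard curve. Duplicate applications at 300 nM final concentration were made to universal 'all 10-mer' protein binding microarrays in 8×60K format. The Universal PBM Analysis Suite was used to express binding as 8-mer E-scores.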

Sequence	binding signal
GGATTAGA	0.165 ± 0.00327 E-score
ATTATGCG	0.242 ± 0.0214 E-score
ATCACTTA	0.273 ± 0.0813 E-score
ATACCCGG	0.407 ± 0.0266 E-score
ATCGTGAG	0.26 ± 0.00974 E-score
GCAGATCA	0.369 ± 0.0161 E-score
GAGACGGA	0.272 ± 0.0111 E-score
GTGGATAA	0.2486 ± 0.00124 E-score
GATACTAC	0.432 ± 0.0131 E-score
ATTCCGTG	0.156 ± 0.0528 E-score
CCATATAA	0.155 ± 0.0479 E-score
ATTATCGG	0.24 ± 0.012 E-score
AGATCACA	0.255 ± 0.00822 E-score
AGTGATCA	0.313 ± 0.0131 E-score
AAGATGAT	0.156 ± 0.09 E-score
AATATGCG	0.171 ± 0.0476 E-score
ACCATGAT	0.269 ± 0.0126 E-score
ATCCCCGA	0.368 ± 0.0273 E-score
GATCTAGC	0.215 ± 0.0211 E-score
GGTATACA	0.3843 ± 0.00371 E-score
AAAATACC	0.181 ± 0.0716 E-score
GGTGTTGA	0.258 ± 0.0174 E-score
CGTGACAC	0.2472 ± 0.00208 E-score
GATAGCAA	0.202 ± 0.0434 E-score
CCGGACAC	0.192 ± 0.0231 E-score

Sequence	binding signal
TACCCGGA	0.332 ± 0.00363 E-score
AAGAATAC	0.214 ± 0.0706 E-score
GCATACAC	0.155 ± 0.0339 E-score
GAGGATCC	0.366 ± 0.0159 E-score
GCGGTATA	0.3752 ± 0.00298 E-score
CGGTATAG	0.216 ± 0.0268 E-score
ACATATCT	0.233 ± 0.09 E-score
GGATATCC	0.4671 ± 0.00165 E-score
GGCGTATA	0.179 ± 0.0032 E-score
CACAGATA	0.205 ± 0.00976 E-score
ACTAATCC	0.228 ± 0.027 E-score
ACAGATAT	0.356 ± 0.0703 E-score
CTAGGATA	0.356 ± 0.00923 E-score
GATACGCC	0.4525 ± 0.00258 E-score
AAGATACC	0.426 ± 0.0219 E-score
GTACACCA	0.233 ± 0.039 E-score
AATGAGAT	0.278 ± 0.0395 E-score
ATACTCTG	0.354 ± 0.0279 E-score
CGGATTAG	0.251 ± 0.0088 E-score
CTCCATCA	0.157 ± 0.0276 E-score
CTAAGATA	0.241 ± 0.105 E-score
AACTGGAT	0.172 ± 0.0594 E-score
TATCCAAA	0.297 ± 0.0104 E-score
ATATCAGC	0.404 ± 0.0329 E-score
TCGTATCA	0.45 ± 0.0228 E-score

Sequence	binding signal
CCCCGCAC	0.189 ± 0.188 E-score
CGTGGATA	0.362 ± 0.0371 E-score
AGATATCT	0.385 ± 0.082 E-score
CGCGATAG	0.199 ± 0.0163 E-score
TATCACAA	0.385 ± 0.049 E-score
TATCTAGA	0.189 ± 0.00564 E-score
AGACACCG	0.323 ± 0.0488 E-score
CGGCTCAC	0.174 ± 0.0262 E-score
GACACCAA	0.364 ± 0.0101 E-score
ATTATACC	0.389 ± 0.0376 E-score
CGATCTGC	0.209 ± 0.00856 E-score
AGATCCCA	0.213 ± 0.0026 E-score
CTGGGGTC	0.164 ± 0.0399 E-score
GGCAGATA	0.216 ± 0.0469 E-score
ACACCTGG	0.172 ± 0.0558 E-score
AATACCCT	0.384 ± 0.0168 E-score
GGGATCGA	0.385 ± 0.0533 E-score
GTATACAC	0.371 ± 0.00578 E-score
ACACCCCT	0.327 ± 0.0413 E-score
GGATGATA	0.443 ± 0.0105 E-score
ATCCCATC	0.297 ± 0.0291 E-score
ACGATATG	0.417 ± 0.0227 E-score
ATACCGTC	0.396 ± 0.0211 E-score
GGTGTAAA	0.198 ± 0.028 E-score
ATCCCGAT	0.378 ± 0.0289 E-score

Sequence	binding signal
CGAATCCA	0.1647 ± 0.00129 E-score
GACGTCTC	0.163 ± 0.0364 E-score
ATACGCGG	0.182 ± 0.0649 E-score
CTTGTATA	0.213 ± 0.0563 E-score
ATACGTCA	0.196 ± 0.0392 E-score
GCATACCC	0.289 ± 0.0463 E-score
GCAGATCC	0.272 ± 0.0482 E-score
ATCGTCAT	0.22 ± 0.00839 E-score
ATATCGGA	0.427 ± 0.0311 E-score
CGTCTCAG	0.161 ± 0.0511 E-score
CCCTGATC	0.33 ± 0.0305 E-score
CAGATATA	0.263 ± 0.0342 E-score
GTCTGGTA	0.151 ± 0.048 E-score
GTATCCCA	0.388 ± 0.0324 E-score
GATAGGAC	0.22 ± 0.0517 E-score
AGATACGC	0.349 ± 0.00878 E-score
TAATATTA	0.161 ± 0.0729 E-score
GATATGAA	0.259 ± 0.0356 E-score
AAGGTATA	0.272 ± 0.131 E-score
AGACGGAT	0.402 ± 0.0158 E-score
ACGACACG	0.156 ± 0.0251 E-score
GATATCGC	0.468 ± 0.0155 E-score
GTGCGATA	0.36 ± 0.0111 E-score
ACCGGGAT	0.313 ± 0.0258 E-score
ATCACGAA	0.172 ± 0.0453 E-score

Sequence	binding signal
GATATACA	0.384 ± 0.0104 E-score
GGTCATGA	0.169 ± 0.033 E-score
CCTATAGA	0.157 ± 0.037 E-score
GAGGTATC	0.4767 ± 0.00464 E-score
ATCTACCG	0.23245 ± 0.00017 E-score
ATACCTTC	0.323 ± 0.0961 E-score
ATCGTGTC	0.274 ± 0.0122 E-score
ATACACAC	0.249 ± 0.0542 E-score
ACTGGGAT	0.239 ± 0.0081 E-score
ATCAACAG	0.209 ± 0.0732 E-score
CGGATGAG	0.183 ± 0.049 E-score
ATCCAGTC	0.179 ± 0.0594 E-score
CGGTATAC	0.393 ± 0.00578 E-score
ACACCATG	0.306 ± 0.0191 E-score
ATATACTG	0.299 ± 0.0355 E-score
ATGAATAC	0.2845 ± 0.00167 E-score
CAGTGTAG	0.161 ± 0.0252 E-score
AGATCCGA	0.276 ± 0.0275 E-score
ATACGGTG	0.328 ± 0.012 E-score
CCTATCGC	0.29 ± 0.0221 E-score
ATATCCGC	0.43 ± 0.0222 E-score
ATACATTG	0.218 ± 0.012 E-score
GATCCGGC	0.3929 ± 0.00159 E-score
GGATCGCC	0.342 ± 0.0494 E-score
CTTCGATA	0.342 ± 0.0398 E-score

Sequence	binding signal
AATCCGAC	0.189 ± 0.00791 E-score
CTGATCCA	0.357 ± 0.0346 E-score
GATACCGA	0.4164 ± 0.00268 E-score
GATATCAC	0.476 ± 0.018 E-score
GACACGGA	0.196 ± 0.00735 E-score
AGTGTCAC	0.253 ± 0.0143 E-score
ACCCGGAA	0.184 ± 0.00414 E-score
ATCCCCTG	0.3344 ± 0.00285 E-score
ATCCTGCC	0.175 ± 0.00513 E-score
GATTGAGA	0.151 ± 0.0232 E-score
AATCCGGC	0.228 ± 0.0229 E-score
TATTATCA	0.187 ± 0.0898 E-score
CTGATCTA	0.2567 ± 0.000955 E-score
GACAATCC	0.18 ± 0.0145 E-score
TATCGAGA	0.293 ± 0.0133 E-score
GATACGGC	0.4543 ± 0.00163 E-score
CTGGATTA	0.177 ± 0.0302 E-score
GATACGTA	0.4288 ± 0.00319 E-score
GAGACACC	0.306 ± 0.032 E-score
ATATACCG	0.393 ± 0.00521 E-score
GAAGATCC	0.297 ± 0.0273 E-score
TATGCATA	0.202 ± 0.0575 E-score
GATTGATA	0.381 ± 0.046 E-score
ATCGATCC	0.389 ± 0.0532 E-score
TAATCCAA	0.1853 ± 0.00116 E-score

Sequence	binding signal
GTGATACA	0.444 ± 0.0156 E-score
ATATCCGA	0.429 ± 0.0108 E-score
ACCCTATC	0.346 ± 0.0051 E-score
ATGGGATA	0.36 ± 0.00494 E-score
AACGATCC	0.333 ± 0.0104 E-score
ACCGAGAT	0.26507 ± 0.000212 E-score
ATATCCCG	0.42 ± 0.0102 E-score
GAGATAGA	0.183 ± 0.00408 E-score
GAATCCCC	0.23 ± 0.0451 E-score
AATTAATA	0.191 ± 0.0409 E-score
TAACGATA	0.315 ± 0.0478 E-score
ATCCCTCA	0.312 ± 0.0176 E-score
CGGATCGC	0.395 ± 0.05 E-score
CCGGGATC	0.375 ± 0.0348 E-score
ATGATATA	0.414 ± 0.0235 E-score
AGGATATA	0.346 ± 0.0479 E-score
AGGATCAA	0.352 ± 0.036 E-score
ACACCGTG	0.277 ± 0.0223 E-score
AGTAAGAT	0.191 ± 0.00535 E-score
GCTTATCC	0.304 ± 0.0229 E-score
CACACCAG	0.156 ± 0.0892 E-score
GTCAGATA	0.273 ± 0.0192 E-score
TACCCCTA	0.34 ± 0.00513 E-score
ACCCGGGA	0.311 ± 0.0112 E-score
ATATCGGG	0.4018 ± 0.00171 E-score

Sequence	binding signal
CGTGATAG	0.244 ± 0.00391 E-score
CCCGTATC	0.469 ± 0.0109 E-score
AGGATAAT	0.295 ± 0.036 E-score
ATCGGGCC	0.188 ± 0.0382 E-score
ATATCAGG	0.403 ± 0.0398 E-score
AAGGTATG	0.201 ± 0.00407 E-score
TCTCATAA	0.161 ± 0.0418 E-score
CTTGATAC	0.442 ± 0.0251 E-score
ACCAGGGT	0.189 ± 0.0407 E-score
ATCTGTAC	0.221 ± 0.0203 E-score
CGATCTCC	0.31 ± 0.00569 E-score
TAGATGGA	0.289 ± 0.00593 E-score
ACGACACC	0.432 ± 0.024 E-score
CGTATTAA	0.222 ± 0.0926 E-score
TATGGTAA	0.166 ± 0.0578 E-score
ATAGTATG	0.258 ± 0.00892 E-score
ATCTTCCC	0.174 ± 0.0102 E-score
ATTATCTC	0.203 ± 0.126 E-score
AGATATAA	0.261 ± 0.0786 E-score
GATCCTGA	0.301 ± 0.0202 E-score
CCATGAGA	0.242 ± 0.0275 E-score
GATTATGA	0.205 ± 0.0352 E-score
CCCATCTC	0.292 ± 0.0209 E-score
CCGGTGTC	0.431 ± 0.0182 E-score
ATCCACGA	0.154 ± 0.0369 E-score

Sequence	binding signal
AGTATACA	0.294 ± 0.0103 E-score
GGCGGATA	0.403 ± 0.0134 E-score
CGTATAGC	0.185 ± 0.0242 E-score
GTGTAGTA	0.185 ± 0.0109 E-score
CGTGATCA	0.181 ± 0.00373 E-score
CAAGGATC	0.351 ± 0.0137 E-score
ACCCTTCT	0.224 ± 0.046 E-score
CACACCGG	0.224 ± 0.0376 E-score
CTGATCAG	0.313 ± 0.0448 E-score
ACCTGCTA	0.2283 ± 0.000693 E-score
TATCAAGA	0.302 ± 0.0583 E-score
CGAAGATC	0.202 ± 0.00878 E-score
GGATATAA	0.352 ± 0.0244 E-score
GATCGCAA	0.242 ± 0.0198 E-score
AAGGATAG	0.195 ± 0.0349 E-score
TATCTTCA	0.251 ± 0.0591 E-score
CACCGATC	0.305 ± 0.0428 E-score
TAAGATCA	0.293 ± 0.0543 E-score
ATATCGGC	0.394 ± 0.011 E-score
